Source: PubChem BioAssay AID504339 (National Center for Advancing Translational Sciences (NCATS), 2011)
About 17,000 (4.4%) of roughly 390,000 compounds were called active. Entries that show only a call come without a potency. Inconclusive results (about 8%) are left out. Calls follow the shape of the dose curve; as a rule, active = well fitted inhibition curve with a large enough effect; inconclusive = small, poorly fitted or top-dose-only effect; inactive = no such curve, though single readings can be large or run the other way. The sample as a whole holds a higher share of actives than the screen did.

molecular target: Lysine-specific demethylase 4A (Homo sapiens) (UniProt O75164); assay: qHTS Assay for Inhibitors of JMJD2A-Tudor Domain; details: AlphaScreen JMJD2A-Tudor / H3K4me3 peptide binding; series mostly up to 114 µM; also: nearly all actives have a fitted effect of over 50% in size
Sequence (O75164 whole entry, looked up, the tested form may be a part): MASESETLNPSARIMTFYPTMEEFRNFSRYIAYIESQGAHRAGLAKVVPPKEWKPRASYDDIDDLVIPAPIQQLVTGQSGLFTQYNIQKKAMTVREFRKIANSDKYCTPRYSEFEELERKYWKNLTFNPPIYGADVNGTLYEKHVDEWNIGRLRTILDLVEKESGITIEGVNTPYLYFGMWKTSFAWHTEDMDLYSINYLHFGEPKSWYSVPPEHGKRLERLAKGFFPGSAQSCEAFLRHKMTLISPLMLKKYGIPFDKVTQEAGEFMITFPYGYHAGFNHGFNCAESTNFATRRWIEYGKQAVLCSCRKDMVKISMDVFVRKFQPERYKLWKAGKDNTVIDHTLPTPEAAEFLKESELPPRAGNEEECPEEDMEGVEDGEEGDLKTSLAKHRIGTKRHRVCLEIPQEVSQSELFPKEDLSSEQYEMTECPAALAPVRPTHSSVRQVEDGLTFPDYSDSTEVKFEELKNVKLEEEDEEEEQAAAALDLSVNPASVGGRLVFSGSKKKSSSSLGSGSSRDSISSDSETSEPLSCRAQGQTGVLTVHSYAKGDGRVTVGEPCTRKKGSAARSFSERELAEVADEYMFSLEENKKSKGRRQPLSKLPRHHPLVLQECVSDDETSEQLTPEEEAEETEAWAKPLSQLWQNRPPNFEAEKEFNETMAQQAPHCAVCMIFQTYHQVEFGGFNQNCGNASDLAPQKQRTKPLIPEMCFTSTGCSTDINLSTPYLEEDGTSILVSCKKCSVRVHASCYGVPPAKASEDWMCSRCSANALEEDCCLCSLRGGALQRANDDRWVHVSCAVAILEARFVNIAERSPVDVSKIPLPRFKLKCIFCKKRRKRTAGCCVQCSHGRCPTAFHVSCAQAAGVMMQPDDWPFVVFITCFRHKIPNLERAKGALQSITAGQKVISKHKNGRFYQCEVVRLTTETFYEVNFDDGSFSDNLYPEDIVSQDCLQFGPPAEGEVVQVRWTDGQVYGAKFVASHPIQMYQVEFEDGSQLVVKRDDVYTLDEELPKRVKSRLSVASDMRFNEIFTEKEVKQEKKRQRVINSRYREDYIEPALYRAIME
Potency is read from the fitted curve at half-maximal effect.

Q: `CCN1CCN(CCCNC(=O)c2cnn(-c3ccc(C)cc3C)c2C2CCN(C(=O)OC(C)(C)C)CC2)CC1` was tested. Which Potency did it give?
A: inactive

Q: How did the Potency turn out when `CN(C)CCOCCOc1ccc(Cl)c2ccccc12` was run?
A: 3.16 µM (active)

Q: Which Potency does the source give for `CC(OC(=O)c1cc2ccccc2o1)C(=O)Nc1ccc(N2CCOCC2)cc1` (centres undefined) here?
A: inactive

Q: With `CCc1c(C)sc(NC(=O)C2c3ccccc3Oc3ccccc32)c1C(=O)OC(C)C` as the molecule, how does the Potency read?
A: inactive

Q: For `CCn1c(/C=C/c2ccc([N+](=O)[O-])o2)nc2ccccc2c1=O`, which Potency is on record?
A: inactive

Q: `Cc1ccccc1NC(=O)c1c(NC(=O)c2ccccc2F)sc2c1CCC(C)C2` (centres undefined) was tested. Which Potency did it give?
A: inactive

Q: `CC(C)(C)c1ccc(C(=O)NCC(c2ccc(Cl)cc2)N2CCOCC2)cc1` (centres undefined) was tested. Which Potency did it give?
A: inactive

Q: For `COc1cccc(-n2c(=O)c3c(C)c(C(=O)N(C)C)sc3n(Cc3cccc(C)c3)c2=O)c1`, which Potency is on record?
A: inactive

Q: `O=C(CCn1c(=O)c2sccc2n(Cc2ccc(F)cc2)c1=O)NCc1ccc2c(c1)OCO2` was tested. Which Potency did it give?
A: inactive

Q: For `Cc1ccc(NC(=O)c2oc3ccc(S(=O)(=O)N4CCCCC4)cc3c2C)cc1Cl`, which Potency is on record?
A: inactive

Q: `COc1ccc(S(=O)(=O)NCC(c2ccco2)N2CCOCC2)cc1` (centres undefined) was tested. Which Potency did it give?
A: inactive

Q: For `Cc1ccc(C)n1-c1nnc(N2CCC(C(=O)NCc3ccccc3Cl)CC2)s1`, which Potency is on record?
A: inactive

Q: With `O=S(=O)(c1ccc(Br)cc1)c1nnn2c1nc(N1CCOCC1)c1sccc12` as the molecule, how does the Potency read?
A: inactive

Q: Which Potency does the source give for `Cc1cc(/C=C2/SC(=O)N(CC(=O)N3CCCC3)C2=O)c(C)n1C` here?
A: inactive

Q: How did the Potency turn out when `CCOc1ccc(/C=C2\SC(=S)N(NC(=O)c3ccncc3)C2=O)cc1OC` was run?
A: inactive

Q: With `Cc1c(C)n2c(SCC(=O)NC3CCCC3)nnc2[nH]c1=O` as the molecule, how does the Potency read?
A: 14.1 µM (active)

Q: For `CCN(CC)C(=O)CSc1nc2ccsc2c(=O)n1Cc1ccccc1Cl`, which Potency is on record?
A: inactive

Q: Which Potency does the source give for `Cc1cccc(Cn2c(CN3CCC(C(=O)NCc4ccccc4Cl)CC3)cc3ccccc32)c1` here?
A: inactive

Q: `CCOCCCNC(=O)c1ccc2nc(CCc3ccccc3)oc2c1` was tested. Which Potency did it give?
A: inactive

Q: Which Potency does the source give for `Cc1ccc(OCCCC(=O)N2CCOCC2)c(C)c1` here?
A: inactive

Q: With `O=C1CSC(=S)N1c1ccc(O)cc1` as the molecule, how does the Potency read?
A: inactive

Q: How did the Potency turn out when `CCCNC(=O)C1CCN(c2nc3ccc(C)cc3[nH]2)CC1` was run?
A: inactive

Q: How did the Potency turn out when `CC(CN1CCCCC1)OC(=O)c1ccccc1Cl` (centres undefined) was run?
A: inactive

Q: With `COc1ccccc1C(=O)N/C(=C/c1ccco1)C(=O)Nc1ccc(C(=O)O)cc1` as the molecule, how does the Potency read?
A: 25.1 µM (active)

Q: For `CCOc1ccc(S(=O)(=O)N(CC(=O)NCCSCc2ccc(C)cc2)c2ccccc2)cc1`, which Potency is on record?
A: inactive

Q: How did the Potency turn out when `CCOC(=O)c1ccc(-c2ccc(/C=C(\C#N)C(=O)Nc3ccc(C)cc3)o2)cc1` was run?
A: inactive

Q: `COc1ccc(S(=O)(=O)Nc2cc3c(C(=O)OC(C)C)c(C)oc3c3ccccc23)cc1` was tested. Which Potency did it give?
A: inactive

Q: `Cc1nc2c(-c3ccccc3)c(C)nn2c(C)c1CCC(=O)NCCc1ccccc1` was tested. Which Potency did it give?
A: inactive

Q: Which Potency does the source give for `COc1ccc(Cn2ccn(CC(=O)Nc3cc(C)ccc3C)c(=O)c2=O)cc1` here?
A: inactive

Q: How did the Potency turn out when `Cc1ccc(Nc2ccccc2N)cc1` was run?
A: 44.7 µM (active)

Q: Which Potency does the source give for `O=C(NCCc1ccccc1)c1ccc2c(c1)N(Cc1ccc(F)cc1)C(=O)c1ccccc1S2(=O)=O` here?
A: inactive

Q: `CCCCN(CC)CCCNC(=O)c1nn(C)c2c1CS(=O)(=O)c1ccccc1-2` was tested. Which Potency did it give?
A: inactive

Q: With `CCN(CC)CCN(C(=O)c1cccc([N+](=O)[O-])c1)c1nc2ccc(OC)cc2s1` as the molecule, how does the Potency read?
A: inactive

Q: For `Cc1cc2c(cc1C)NC1(C[C@H]3CCC(=O)N4CC[C@@H](C1)[C@@H]34)C(=NC(C)(C)CC(C)(C)C)N2` (some centres undefined), which Potency is on record?
A: 15.8 µM (active)

Q: For `COc1cc(Cl)ccc1Nc1ncc(C(=O)N2CCN(c3ccccc3OC)CC2)c2ccccc12`, which Potency is on record?
A: inactive

Q: Which Potency does the source give for `COc1cccc(CNC(=O)c2ccc3c(c2)sc2nc(-c4cccc(OC)c4)cn23)c1` here?
A: inactive

Q: With `CCc1cc(C(=O)c2ccc(OC)cc2)c(NC(=O)CN2CCN(C)CC2)s1` as the molecule, how does the Potency read?
A: inactive

Q: How did the Potency turn out when `CCOC(=O)c1cccc(NC(=O)c2cc(CN3CCCC3)on2)c1` was run?
A: inactive

Q: With `CC(=O)N1CCN(CC(c2ccccc2)c2ccccc2)CC1` as the molecule, how does the Potency read?
A: inactive

Q: For `COC(=O)c1sc2ncccc2c1-n1c(C)ccc1C`, which Potency is on record?
A: inactive

Q: With `Cc1nn(-c2ccc(N3CCCCC3)nn2)c(C)c1CCC(=O)NCc1ccccc1F` as the molecule, how does the Potency read?
A: inactive

Q: Which Potency does the source give for `COc1ccc(-c2ccc(OC)c(C3C4C=CCC(C)C4C(=O)N3Cc3ccccc3)c2)cc1C` (centres undefined) here?
A: inactive

Q: Which Potency does the source give for `Fc1ccc(Nc2nc(SCc3ccccc3Cl)nc3ccccc23)cc1` here?
A: inactive

Q: `O=C(NNC(=O)c1ccc(Cl)nc1)c1ccc(Br)cc1` was tested. Which Potency did it give?
A: inactive

Q: Which Potency does the source give for `Cc1ccc(Cl)c(NC(=O)CN(C)CC(=O)Nc2ccc(F)c(F)c2F)c1Cl` here?
A: 70.8 µM (active)

Q: How did the Potency turn out when `COc1ccc(NC(=S)NCC2CCN(c3ccc(OC)cc3)C2)cc1` (centres undefined) was run?
A: 35.5 µM (active)

Q: With `COc1ccc(CCNC(=O)COC(=O)c2ccc[nH]c2=O)cc1` as the molecule, how does the Potency read?
A: 31.6 µM (active)

Q: Which Potency does the source give for `CCOC(=O)C1CCCCN1Cc1ccc(OC)c(OC)c1OC` (centres undefined) here?
A: 2.24 µM (active)

Q: With `COc1cccc(-n2ccn(CC(=O)NCc3ccc(C)cc3)c(=O)c2=O)c1` as the molecule, how does the Potency read?
A: inactive

Q: How did the Potency turn out when `CCOc1ccc(Nc2ncnc3scc(-c4ccc(OC)cc4)c23)cc1` was run?
A: inactive

Q: With `Cc1ccc(C(C)C)cc1OCC(=O)Nc1ccccc1N1CCCC1` as the molecule, how does the Potency read?
A: inactive

Q: With `COc1ccc(Cl)cc1NC(=O)CCS(=O)(=O)c1ccc(Br)cc1` as the molecule, how does the Potency read?
A: 22.4 µM (active)

Q: Which Potency does the source give for `COc1cc(Cl)c(C)cc1NC(=O)CCc1nc2cccnc2n1Cc1cccs1` here?
A: inactive

Q: Which Potency does the source give for `CN(C)CCCn1c(=O)n(Cc2ccccc2)c(=O)c2c3c(sc21)CCCCC3` here?
A: inactive

Q: How did the Potency turn out when `CCOc1ccccc1C(=O)Nc1ccc2c(c1)N(C)C(=O)c1ccccc1S2` was run?
A: inactive

Q: For `Cc1ccc(N=Nc2c(C)[nH]n(-c3ccccc3)c2=O)cc1`, which Potency is on record?
A: 6.31 µM (active)

Q: How did the Potency turn out when `CCCCOc1ccc(C(=O)N2CC(=O)Nc3ccc(Br)cc3C2c2ccc(F)cc2)cc1` (centres undefined) was run?
A: inactive

Q: With `Cn1c(=O)c2sccc2n2c(CCC(=O)NCc3ccccc3Cl)nnc12` as the molecule, how does the Potency read?
A: inactive

Q: For `CCc1ccc(-c2cc(C(=O)NN3CCN(C)CC3)c3ccccc3n2)cc1`, which Potency is on record?
A: inactive

Q: `CC1CCCN(S(=O)(=O)c2ccc(C(=O)Nc3nnc(-c4ccncc4)o3)cc2)C1` (centres undefined) was tested. Which Potency did it give?
A: inactive

Q: `C#CCOCCOCCOCCNc1nc(N2CCN(C(=O)CCCCCCCCCCNC(=O)Cn3cc(CCCCCN)nn3)CC2)nc(N2CCN(C(=O)CCCCCCCCCCNC(=O)[C@H](CO)n3cc(CCCSC)nn3)CC2)n1` was tested. Which Potency did it give?
A: 79.4 µM (active)

Q: With `CCN(CC)c1ccc(/C=N/NC(=O)c2cnccn2)c(O)c1` as the molecule, how does the Potency read?
A: inactive

Q: `CCC(=O)N1c2ccccc2CC1C(=O)N1CCN(c2ccccc2F)CC1` (centres undefined) was tested. Which Potency did it give?
A: inactive

Q: How did the Potency turn out when `S=c1[nH]nc(/C=C/c2ccccc2)o1` was run?
A: inactive

Q: How did the Potency turn out when `O=c1c(=O)n(Cc2c(F)cccc2Cl)ccn1Cc1ccccc1` was run?
A: inactive

Q: How did the Potency turn out when `COC(=O)CC1=NN(c2ccccc2)C(=O)C1` was run?
A: inactive

Q: Which Potency does the source give for `CCOc1c(Br)cc(/C=C2\C(=O)N(CCC#N)N=C2C)cc1OC` here?
A: inactive

Q: How did the Potency turn out when `COc1ccc(-c2cc(=O)oc3cc(OC(C)C(=O)Nc4ccc(CN5CCOCC5)cc4)ccc23)cc1` (centres undefined) was run?
A: inactive

Q: With `CNCC(O)CN1CCN(c2ccccc2OC)CC1` (centres undefined) as the molecule, how does the Potency read?
A: inactive

Q: Which Potency does the source give for `COc1cccc(-c2nn(-c3ccccc3)cc2/C=C(\C#N)C(=O)NCCCn2ccnc2)c1` here?
A: 44.7 µM (active)

Q: `Cc1cccc(N2CCN(Cc3c(C)n(C)n(-c4ccccc4)c3=O)CC2)c1C` was tested. Which Potency did it give?
A: inactive

Q: How did the Potency turn out when `COc1cc(C2/C(=C(\O)c3ccc4c(c3)CC(C)O4)C(=O)C(=O)N2Cc2ccco2)ccc1O` (centres undefined) was run?
A: inactive

Q: How did the Potency turn out when `Cc1cccc(C)c1OCCN1CCOCC1` was run?
A: 28.2 µM (active)

Q: How did the Potency turn out when `O=C(CCCCCn1c(=O)[nH]c2ccccc2c1=O)NCCc1c[nH]c2ccccc12` was run?
A: inactive

Q: For `COC(=O)c1ccc(NC(=O)c2cccc3c2C(=O)N(C2CCCCC2)C3)cc1`, which Potency is on record?
A: inactive

Q: How did the Potency turn out when `COc1ccc(NC(=O)c2cnc(Nc3ccc(C)c(Cl)c3)c3ccccc23)cc1OC` was run?
A: inactive

Q: Which Potency does the source give for `O=C(c1ccc(S(=O)(=O)N2CCCC2)cc1)N1CCN(c2ccccc2F)CC1` here?
A: inactive

Q: For `C=C1c2c(Cl)ccc(O)c2C(O)=C2C(=O)[C@]3(O)C(O)=C(C(N)=O)C(=O)[C@@H](N(C)C)[C@@H]3[C@@H](O)C12` (some centres undefined), which Potency is on record?
A: 2 µM (active)

Q: For `Cc1ccc(NC(=O)C2CCCN2C(=O)OCc2ccccc2)cc1C` (centres undefined), which Potency is on record?
A: inactive

Q: Which Potency does the source give for `CSc1nc(-c2ccc(F)cc2)nc2c1Cc1c(CO)cnc(C)c1O2` here?
A: inactive

Q: With `COC(=O)CN1C(=O)C(O)=C(C(C)=O)C1c1ccc([N+](=O)[O-])cc1` (centres undefined) as the molecule, how does the Potency read?
A: 31.6 µM (active)

Q: How did the Potency turn out when `CC(=O)c1cccc(NC(=O)CSc2nc3c(c(=O)[nH]2)CCC3)c1` was run?
A: inactive

Q: For `CCn1c2c(c(=O)n3ncc(C(=O)N4CCN(c5ccccc5)CC4)c13)CN(Cc1ccc(OC)cc1)CC2`, which Potency is on record?
A: inactive

Q: With `COc1ccc(Cn2ccn(Cc3cccc(OC)c3)c(=O)c2=O)cc1` as the molecule, how does the Potency read?
A: inactive
